Screening results from PubChem.
In the library only some 2.4% were active in any assay of this set; here they are far more common.
Pol iota inh – qHTS for Inhibitors of Polymerase Iota. Pol iota fluorescent replication assay, 10 min. Potency, µM (doses to about 115 µM), actives largely listed as inhibitors. actives 1% (n = 390,000). AID 588590, 2011
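Pol iota at 10 nM preincubated 15 min with compounds at room temperature; reaction started with fluorescent substrate, 50 nM final. Fluorescence read kinetically at 0 and 10 min; buffer-only wells as negative control.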
WRN helicase inh-1 – qHTS for Inhibitors of WRN Helicase. Bifunctional 3'-5' exonuclease/ATP-dependent helicase WRN (Homo sapiens), Q14191. WRN helicase unwinding, fluorescent forked duplex, kinetic. Potency, µM (series often up to 114 µM), actives largely listed as inhibitors. actives 0.46% (n = 360,000). AID 651768, 2012; note: nearly all actives have a fitted effect of over 55% in size
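Enzyme (20 nM final) and test compound sit together 15 min at room temperature before substrate addition. Substrate is a single-forked duplex oligonucleotide (100 nM) labelled with fluorophore and quencher, with 2 mM ATP; helicase unwinding raises red fluorescence, read kinetically.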
Pol kappa inh – qHTS for Inhibitors of Polymerase Kappa | purified Pol kappa, fluorescent DNA synthesis assay, 10 min | Potency, µM (titrated, usually from 107 µM), usual class: inhibitors | actives 0.53% (n = 400,000)
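Fluorescent qHTS in 1536-well format: enzyme (10 nM) and compound sat 15 min at room temperature before 50 nM substrate (final) was added. Signal taken at 0 and 10 min; no-enzyme buffer wells were negative controls.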
Pol beta inh – qHTS Assay for Inhibitors of DNA Polymerase Beta; actives 1.3% (n = 340,000); P06746; Potency, µM (titrated, usually from 114 µM), usual class: inhibitors; Pol beta primer extension/strand displacement, fluorescence kinetic
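Homogeneous kinetic assay of primer extension and strand displacement by 10 nM Pol beta, preincubated 15 min at room temperature with compound before 50 nM substrate (final) was added. Read at 0 and 10 min; four-parameter Hill fit.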
FEN1 inh-1 – qHTS Assay for the Inhibitors of Human Flap endonuclease 1 (FEN1); Recombinant FEN1 flap cleavage, fluorescence, 15 min; Potency, µM (doses to about 114 µM), most hits filed as inhibitors; actives 0.35% (n = 390,000); note: nearly all actives have a fitted effect of over 65% in size
Target sequence (P39748 whole entry, looked up): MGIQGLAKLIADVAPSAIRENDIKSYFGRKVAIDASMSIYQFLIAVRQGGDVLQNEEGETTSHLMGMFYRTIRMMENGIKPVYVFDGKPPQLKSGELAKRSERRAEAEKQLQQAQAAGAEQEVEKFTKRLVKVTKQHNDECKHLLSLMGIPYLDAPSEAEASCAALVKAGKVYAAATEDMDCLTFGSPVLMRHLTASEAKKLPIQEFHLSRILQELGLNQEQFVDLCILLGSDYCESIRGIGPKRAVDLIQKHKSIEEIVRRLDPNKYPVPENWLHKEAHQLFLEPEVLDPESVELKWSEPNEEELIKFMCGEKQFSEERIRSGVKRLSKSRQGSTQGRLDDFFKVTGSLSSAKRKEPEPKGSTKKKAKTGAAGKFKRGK
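Reaction started by adding substrate (50 nM final) to 10 nM enzyme after 15 min room-temperature compound preincubation. Reads at 0 and 15 min, with data normalized and fitted to a four-parameter Hill equation.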
POLH inh – qHTS for Inhibitors of Polymerase Eta. DNA polymerase eta (Homo sapiens), Q9Y253. recombinant Pol eta, fluorescent DNA replication assay. Potency, µM (doses to about 114 µM), hits mostly inhibitors. actives 1.2% (n = 390,000)
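Fluorescent replication assay: 50 nM final substrate added after a 15 min room-temperature compound preincubation with 10 nM enzyme. Signal taken at 0 min and again at 10 min.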
FEN1 inh-2 – qHTS Assay for the Inhibitors of FEN1: Confirmatory Assay for Cherry-picked Compounds. shares compounds with FEN1 inh-1. FEN1 flap cleavage, TAMRA/BHQ2 fluorogenic DNA substrate. Potency, µM, actives largely listed as inhibitors. actives 79% (n = 880). AID 720498, 2013; note: nearly all actives have a fitted effect of over 60% in size
WRN helicase inh-2 – qHTS for Inhibitors of WRN Helicase: Confirmatory Assay for Cherry-picked Compounds. actives 63% (n = 610). AID 720497, 2013. Potency, µM (titrated, usually from 57.1 µM), actives largely listed as inhibitors. shares compounds with WRN helicase inh-1. WRN helicase DNA unwinding, fluorescence kinetic; note: nearly all actives have a fitted effect of over 65% in size
TO displacement – qHTS for Inhibitors of WRN Helicase: Thiazole Orange DNA Binding Counterscreen; shares compounds with WRN helicase inh-1; thiazole orange DNA binding displacement, fluorescence; Potency, µM (series often up to 57.1 µM), most hits filed as inhibitors; actives 10% (n = 610);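 note: drop in dye fluorescence marks compound binding to DNA; nearly all actives have a fitted effect of over 60% in size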
BLM helicase inh – qHTS for Inhibitors of WRN Helicase: BLM Helicase Counterscreen for WRN Inhibitors | shares compounds with WRN helicase inh-1 | Recombinant BLM helicase DNA unwinding, red fluorescence | Potency, µM (highest dose often 57.1 µM), actives largely listed as inhibitors | actives 60% (n = 610) | AID 720503, 2013; note: nearly all actives have a fitted effect of over 60% in size
Numbers stand for hits; n = inactive; u = inconclusive; x = no result given; [ ] = dose if it differs, or a comment. Calls come from the whole dose curve; as a rule, active = well fitted curve in the direction sought with a large enough effect; inconclusive = small, poorly fitted or top-dose-only effect, or another doubt; inactive = no such curve, though single readings can be large; an effect the other way counts as inactive or inconclusive.

SMILES	Pol iota inh	WRN helicase inh-1	Pol kappa inh	Pol beta inh	FEN1 inh-1	POLH inh	FEN1 inh-2	WRN helicase inh-2	TO displacement	BLM helicase inh
CC(C)(O)C1C2OC(=O)C1[C@]1(O)C[C@H]3O[C@]34C(=O)O[C@H]2[C@]14C (stereo not given in full) (tested in a mixture with another compound)	n	x	n[19.4 µM]	n	x	n	x	x	x	x
CC(C)(C)n1cccc1/C=C1\C(=O)NC(=O)N(c2ccccc2)C1=O	u	n	n	n	n	n	x	x	x	x
COc1cc2c(cc1OC)-c1c3c(cc4c1[C@@H](C2)N(C)CC4)OCO3	2.82µM	u	n	u	2.51µM	n	33.8	x	x	x
COC1C(C)OC(OC2CC(C)(O)Cc3cc4c(c(O)c32)C(=O)c2c(O)cc3c(c2C4=O)OC2OC3(C)C(O)C(N(C)C)C2O)C(OC)C1(C)OC (stereo not given)	u	15.8µM	25.1µM	x	15.8µM	u	4.78	2.15µM	n	u
O=C1NC(=O)C(=Cc2ccccc2OCCOc2ccc([N+](=O)[O-])cc2)C(=O)N1	u	35.5µM	n	n	u	u	x	u	n	u
CCCCC(C#N)(Cn1cncn1)c1ccc(Cl)cc1 (stereo not given)	x	x	n	x	x	x	x	x	x	x
O=C(O)c1ccccc1NS(=O)(=O)c1cccc(N=Nc2c(O)[nH]c(=S)[nH]c2=O)c1	u	n	n	x	n	n	x	x	x	x
CN(C)c1ccc(/C=C/c2cc[n+](C)c3ccccc23)cc1	79.4µM	35.5µM	u	u	35.5µM	u	x	17.1µM	15.2µM	21.5µM
